Sampled rows, rich in hits. Any-hit rate of the full collection: about 2.8%.
PI5P4Ka inh – PI5P4K alpha (human) kinase inhibition | max response, % | 330,000 tested, 1.2% active | PI5P4Kalpha enzyme, ADP-Glo luminescence, 60 min; stronger effect = lower value | AID 652105; active means max response of -50% or lower; inconclusive means between -30% and -50%; inactive means -30% or higher; further: value at the top dose of about 77 µM
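Quantitative HTS of the MLSMR library against PI5P4Kalpha with substrate. ATP added last at 5 microM final; room temperature, 60 minutes. Remaining ATP depleted, ADP converted and read as luminescence.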
Pol kappa inh – DNA polymerase kappa (human) inhibition; Q9UBT6; purified Pol kappa, fluorescent DNA synthesis assay, 10 min; Potency, µM (top dose mostly 107 µM), usual class: inhibitors; 400,000 tested, 0.53% active
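Fluorescent qHTS in 1536-well format: enzyme (10 nM) and compound sat 15 min at room temperature before 50 nM substrate (final) was added. Signal taken at 0 and 10 min; no-enzyme buffer wells were negative controls.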
POLB inh – DNA polymerase beta (human) inhibition. AID 485314. 340,000 tested, 1.3% active. Potency, µM (series often up to 114 µM), usual class: inhibitors. P06746. Pol beta primer extension/strand displacement, fluorescence kinetic
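Enzyme-only controls used 10 nM Pol beta; buffer lacking enzyme served as negative control. Compound preincubated 15 min, then 50 nM substrate added; 0 and 10 min reads at room temperature.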
WRN inhibitor – blocks human WRN helicase | WRN helicase unwinding, fluorescent forked duplex, kinetic | Potency, µM (doses to about 114 µM), usual class: inhibitors | 360,000 tested, 0.46% active; further: nearly all actives have a fitted effect of over 55% in size
Target sequence (Q14191 whole entry, looked up): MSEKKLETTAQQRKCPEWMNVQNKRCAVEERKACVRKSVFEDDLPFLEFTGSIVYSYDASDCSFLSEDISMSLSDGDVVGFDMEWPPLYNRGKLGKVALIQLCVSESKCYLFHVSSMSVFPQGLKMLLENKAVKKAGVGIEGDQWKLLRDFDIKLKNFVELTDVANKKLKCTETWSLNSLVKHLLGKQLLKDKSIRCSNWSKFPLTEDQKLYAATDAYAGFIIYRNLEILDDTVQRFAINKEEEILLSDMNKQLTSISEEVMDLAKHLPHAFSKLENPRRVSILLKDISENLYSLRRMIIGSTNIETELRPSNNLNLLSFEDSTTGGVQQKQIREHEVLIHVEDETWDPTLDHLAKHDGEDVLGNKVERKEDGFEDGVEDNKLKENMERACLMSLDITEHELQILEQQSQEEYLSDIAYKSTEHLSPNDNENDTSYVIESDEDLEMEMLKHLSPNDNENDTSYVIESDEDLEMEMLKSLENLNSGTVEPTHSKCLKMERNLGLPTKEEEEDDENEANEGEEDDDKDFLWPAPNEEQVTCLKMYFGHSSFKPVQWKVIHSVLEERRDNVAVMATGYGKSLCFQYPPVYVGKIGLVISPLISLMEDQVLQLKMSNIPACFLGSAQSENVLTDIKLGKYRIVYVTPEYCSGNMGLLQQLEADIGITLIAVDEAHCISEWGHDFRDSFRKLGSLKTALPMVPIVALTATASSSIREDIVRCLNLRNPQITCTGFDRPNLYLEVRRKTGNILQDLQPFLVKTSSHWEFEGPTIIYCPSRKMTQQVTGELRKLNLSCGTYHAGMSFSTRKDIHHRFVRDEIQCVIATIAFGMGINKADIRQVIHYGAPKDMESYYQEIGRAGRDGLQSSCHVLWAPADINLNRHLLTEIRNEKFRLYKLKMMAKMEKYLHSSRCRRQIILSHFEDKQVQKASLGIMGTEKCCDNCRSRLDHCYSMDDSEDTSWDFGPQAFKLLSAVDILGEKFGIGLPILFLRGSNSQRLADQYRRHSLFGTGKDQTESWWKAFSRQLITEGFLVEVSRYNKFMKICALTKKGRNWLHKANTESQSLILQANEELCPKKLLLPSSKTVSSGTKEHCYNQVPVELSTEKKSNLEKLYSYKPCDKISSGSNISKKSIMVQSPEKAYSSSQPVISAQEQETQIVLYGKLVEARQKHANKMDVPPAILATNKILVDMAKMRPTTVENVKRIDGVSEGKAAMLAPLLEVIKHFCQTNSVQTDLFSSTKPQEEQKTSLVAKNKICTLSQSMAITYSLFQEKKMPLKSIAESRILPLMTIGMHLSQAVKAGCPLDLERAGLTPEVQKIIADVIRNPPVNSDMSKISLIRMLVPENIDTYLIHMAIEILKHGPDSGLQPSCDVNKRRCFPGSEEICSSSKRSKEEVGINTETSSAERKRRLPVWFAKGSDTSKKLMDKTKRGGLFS
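Enzyme (20 nM final) and test compound sit together 15 min at room temperature before substrate addition. Substrate is a single-forked duplex oligonucleotide (100 nM) labelled with fluorophore and quencher, with 2 mM ATP; helicase unwinding raises red fluorescence, read kinetically.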
Pol iota inh – DNA polymerase iota (human) inhibition; Q9UNA4; Pol iota fluorescent replication assay, 10 min; Potency, µM (titrated, usually from 115 µM), hits mostly inhibitors; 390,000 tested, 1% active; AID 588590
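Fluorescent replication assay read twice, at 0 min and 10 min after adding 50 nM (final) substrate. Enzyme (10 nM) and compounds were first incubated 15 min at room temperature; enzyme-free buffer wells were negative controls.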
Pol eta inh – DNA polymerase eta (human) inhibition; AID 588591; recombinant Pol eta, fluorescent DNA replication assay; Potency, µM (top dose mostly 114 µM), most hits filed as inhibitors; 390,000 tested, 1.2% active
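Pol eta (10 nM) was preincubated with compounds for 15 min at room temperature, after which fluorescent replication substrate (50 nM final) was added to start the reaction. Fluorescence was read kinetically at 0 and 10 min.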
Numbers stand for hits; n = inactive; u = inconclusive; x = no result shown; ! = a repeat was not active; [ ] = another dose, or the depositor's remark. Unless noted, the call rests on the fitted dose curve; in most records, active means well fitted curve in the direction sought with a large enough effect; inconclusive means small, poorly fitted or top-dose-only effect, or another doubt; inactive means no such curve, though single readings can be large; an effect the other way counts as inactive or inconclusive.

SMILES	PI5P4Ka inh	Pol kappa inh	POLB inh	WRN inhibitor	Pol iota inh	Pol eta inh
CCCCNS(=O)(=O)c1cc(-c2nn(C)c(=O)c3ccccc23)ccc1C	n	u	35.5µM	n[11.6 µM]	u	u
CCCCn1c(N)c(-c2nc3ccccc3o2)c2c([N+](=O)[O-])nn(CC)c(=O)c21	n	n	n	n	n	3.5µM
CCc1ccc(Nc2cc(C)nc3nc(Cc4ccc(Cl)cc4)nn23)cc1	x	n	n	x	n	n
Cc1c(C(=O)O)sc2nc(SCC(=O)Nc3ccc(S(=O)(=O)NCCCC(=O)O)cc3)[nH]c(=O)c12	-70	u	n	n	n	n
C#CCNC(=O)C1=C[C@H](c2ccc3c(c2)OCO3)C[C@H](OCCCCO)O1	n	n	x	n	35µM	50µM
CC(=O)Oc1cc2cccc(OC(C)=O)c(=O)c2c(OC(C)=O)c1OC(C)=O	-89	1µM	0.18µM	8.9µM	1µM	10µM
O=C(/C=C/c1ccc(-c2ccccc2)cc1)NCc1cccnc1	n	n	50µM	n	u	n
CN(Cc1ccccc1)C(=O)[C@@H]1CCCN1C(=O)[C@@H]1CCCN1C(=O)c1ccc(Cl)cc1	n	x	x	n	x	x
Cc1ccc(C(=O)O/N=C(\N)c2cccc([N+](=O)[O-])c2)cc1	x	n	n	n	n	n
COc1ccc(CN2CCSc3sccc3C2=O)cc1	n	n	79µM	n	n	n
O=C(O)c1ccc(Cn2ccc3ccccc32)o1	n	n	u	n	n	44.7µM
COc1ccc(-c2c3c(=O)n(C)c(=O)n(C)c3c3n2-c2ccccc2NC3c2ccco2)cc1 (stereo unspecified)	x	n	n	x	n	n
CCc1ccc([C@@H]2C[C@H]3[C@@H](CN2S(=O)(=O)c2ccc(C)cc2)C(=O)C[C@@H](c2ccc(Cl)cc2)N3S(=O)(=O)c2ccc(C)cc2)cc1	n	x	x	n	x	x
COc1cc(SSc2cc(OC)cc([N+](=O)[O-])c2N)c(N)c([N+](=O)[O-])c1	-93.5	n	n	n	n	n
O=C(NCc1ccccc1)C1C(=O)Nc2ccccc2C(=O)N1c1ccc2c(c1)OCCO2 (stereo unspecified)	n	x	x	n	x	x
C=CCn1c(=O)[nH]c2cc(C(=O)N3CCN(c4cccc(Cl)c4)CC3)ccc2c1=O	-53	n	n	n	89µM	u
COc1ccc(N=C2SCC(=O)N2C)cc1	n	x	x	n	x	n
CCOC(=O)C(C(=O)OCC)c1cc(Br)c2noc3c2c1C(=O)c1ccccc1-3	n	u	79µM	u	u	8.9µM
CO[C@@]1(NC(=O)Cc2cccs2)C(=O)N2C(C(=O)O)=C(COC(N)=O)CS[C@@H]21	n	u	13µM	n	u	u
CC(=O)Nc1c(Cl)cnn(-c2ccccc2)c1=O	n	n	x	n	n	n
CCN(C(=O)CN1CCN(c2ccc(O)cc2)CC1)c1c(N)n(Cc2ccccc2)c(=O)[nH]c1=O	n	n	44.7µM	n	u	n
O=C(COC(=O)c1cccnc1Cl)NCc1ccco1	n	n	16µM	u	u	u
O=C(O)c1c2c(nc3ccc(S(=O)(=O)N4CCC(C(=O)N5CCCCC5)CC4)cc13)CCCC2	n	u	n	n	u	32µM
O=C(O)CCC(=O)Nc1ccc(Cc2ccc(NC(=O)CCC(=O)O)c(O)c2)cc1O	n	n	n	n	u	16µM
COc1ccc(O)c(/C=N/NC(=S)Nc2cccc(S(=O)(=O)N(C)C)c2)c1	-56	n	n	n	n	n
SMILES	PI5P4Ka inh	Pol kappa inh	POLB inh	WRN inhibitor	Pol iota inh	Pol eta inh
CC(C)Oc1ccc(/C(O)=C2/C(=O)C(=O)N(Cc3cccnc3)C2c2ccco2)cc1 (stereo unspecified)	n	n	31.6µM	n	u	n
O=c1[nH][nH]c2c(N=Cc3ccccc3O)ccc(F)c12	-103	4µM	7.1µM	14µM	0.89µM	3.2µM
CSc1ccc(C(c2c(C)[nH][nH]c2=O)c2c(C)[nH][nH]c2=O)cc1	n	n	n	n	u	n
CC(=O)N1CCN(CC(=O)NC(=O)Nc2ccc3c(c2)OCCO3)CC1	n	n	x	n	n	n
Cc1ccccc1OCCSc1nc2ccc(NC(=O)c3cccs3)cc2s1	x	n	n	x	n	n
O=C1c2cccc3c(O)ccc(c23)C(=O)N1Cc1ccccc1	-62.7	n	n	n	u	u
CC(NC(=O)c1c2c(nc3ccccc13)C(=O)N(C1CCCCC1)C2)c1ccccc1 (stereo unspecified)	x	n	n	x	n	n
Cc1cc(C)cc(NC(=O)Cn2nnc(-c3nc(-c4ccncc4)no3)c2N)c1	x	n	u	x	n	n
O=C1c2ccccc2C(=O)C1c1ccccn1	n	n	n	n	n	u
CCN(C)c1ccc(/C=C/c2ccnc3ccccc23)cc1	x	n	x	x	u	x
Oc1c(Br)cc(Br)cc1/C=N/c1nccs1	-55	n	x	n	u	u
Cc1cccc(S(=O)(=O)NC(=O)C2(C)CCN2C(=O)Cc2ccc(Cl)cc2Cl)c1 (stereo unspecified)	n	x	x	n	x	x
COc1cc2c(cc1OC)C(C(=O)NCCN(C)C)C(c1cccs1)N(C)C2=O (stereo unspecified)	n	n	n	n	n	n
Fc1cccc(CSc2nc3ncccc3[nH]2)c1	n	n	n	n	n	n
COc1ccc(-c2nc3ccccc3c(=O)n2N)cc1	n	n	56µM	n	n	n
Cc1[nH]nc2c1C1(C(=O)Nc3ccc([N+](=O)[O-])cc31)C(C#N)=C(N)O2 (stereo unspecified)	-56	n	n	n	n	n
Cc1ccnc(NC(=O)CS(=O)(=O)c2ccccc2)c1	n	n	n	n	n	n
CC(C)N(C(=O)c1cc2c(Cl)nc3ccccc3c2s1)C1CCCCC1	x	n	n	x	n	n
Cc1ccccc1CNC(=O)c1cnc2sc(N3CCOCC3)nn2c1=O	x	n	n	x	n	n
CN(C)[C@H]1C(=O)C(C(=O)NCN2CCCC2)=C(O)[C@]2(O)C(=O)C3=C(O)c4c(O)cccc4[C@](C)(O)[C@H]3C[C@H]12	x	3.77µM	x	x	x	x
CC1=NN(c2cccc(F)c2)C(=O)/C1=C/c1ccc(N(C)C)cc1	n	n	n	n	n	n
CCOC(=O)c1ccc(NC(=O)Nc2ccn(C)n2)cc1	x	n	n	n	89µM	n
O=[N+]([O-])c1c(Nc2ccccc2O)ccc2nonc12	n	n	n	n	n	n

Bioassay records deposited in PubChem by National Center for Advancing Translational Sciences (NCATS).
